These results are taken from the supplement of paper PMC10981050.

The cell viability is a read-out of living cells in per cent, often relative to untreated cells.

SMILES strings stand for the structures. Structures can show the parent of a compound that is named as a salt.

The test system of the first test is MARIMO. The test can be described thus: cell viability relative to vehicle control; higher = less cytotoxic. The settings on record: 10 µM; SRSF2 genotype: SRSF2 wt/wt. The procedure, abridged: (§1)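 CRISPR-edited mutant clones and isogenic wild-type clones from four leukaemia lines were screened against Selleck bioactive, kinase and epigenetic probe libraries, with identity-inconsistent compounds excluded. Each compound was acoustically dispensed at a single 10 µM dose into 384-well plates holding 2000 cells in 50 µL medium per well. After 48 h the supernatant was removed and CellTiter-Glo luminescence was read. Viability was expressed as percent of the on-plate vehicle control and analysed in Genedata Screener.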
For the compound `Cc1cc2c(F)c(Oc3ncnn4cc(OC[C@@H](C)O)c(C)c34)ccc2[nH]1`, the cell viability is 106%.

Regarding `CCOc1cc(N2CCC(O)CC2)ccc1Nc1ncc2c(n1)N(C)c1ccccc1C(=O)N2C`, the cell viability stood at 59.6%.

On to `CCCc1nn(C)c2c(=O)[nH]c(-c3cc(S(=O)(=O)N4CCN(C)CC4)ccc3OCC)nc12` [Sildenafil citrate], for which the cell viability was 108%.

As for `CC(O)C(O)c1cnc2nc(N)[nH]c(=O)c2n1` (stereo not drawn) [6-Biopterin], the cell viability worked out at 107%.

Regarding `COc1ccc(-c2ccc3ncc4c(c3c2)n(-c2ccc(N3CCNCC3)c(C(F)(F)F)c2)c(=O)n4C)cn1`, the cell viability stood at 0.28%.

Regarding `CO/N=C(\C(=O)N[C@@H]1C(=O)N2C(C(=O)O)=C(CSc3nnnn3C)CS[C@H]12)c1csc(N)n1` [Cefmenoxime hydrochloride], the cell viability was 97.1%.

Turning to `COC(=O)Nc1nc2cc(Sc3ccccc3)ccc2[nH]1` [Fenbendazole (Panacur)], the cell viability was found to be 10.4%.

Consider `COc1cc2nccc(Oc3ccc(NC(=O)C4(C(=O)Nc5ccc(F)cc5)CC4)cc3)c2cc1OC`, for which the cell viability amounted to 66.8%.

Regarding `CCCCOc1c(C(=O)c2c(F)cc(C)cc2F)c[nH]c2nncc1-2`, the cell viability was determined as 84.8%.

Turning to `CCCCC(C)(O)C/C=C/[C@H]1[C@H](O)CC(=O)[C@@H]1CCCCCCC(=O)OC` (mixture of isomers) [Misoprostol], the cell viability amounted to 79%.

In the case of `O=c1sn(-c2cccc3ccccc23)c(=O)n1Cc1ccccc1` [Tideglusib], the cell viability amounted to 79.9%.

Turning to `O=C(COc1ccc(Cl)cc1)NC1CCC(NC(=O)COc2ccc(Cl)cc2)CC1` (stereo not drawn) [ISRIB (trans-isomer)], the cell viability was 102%.

On to `CC=C(C)C(=O)O` [Tiglic acid], for which the cell viability worked out at 103%.

In a further test the test system is MOLM14. The description is as above. The settings on record: 10 µM; SRSF2 genotype: SRSF2 P95H/wt. The procedure, abridged: as §1
For `Cc1nc(N)sc1-c1ccnc(Nc2ccc(N3CCOCC3)cc2)n1`, the cell viability worked out at 5.52%.

Turning to `C=C[C@]1(C)C[C@@H](OC(=O)CSCCN(CC)CC)[C@]2(C)[C@H](C)CC[C@]3(CCC(=O)[C@H]32)[C@@H](C)[C@@H]1O` [Tiamulin], the cell viability is 84%.

With `C[C@@H]1CC[C@@]2(OC1)O[C@H]1C[C@H]3[C@@H]4CC=C5C[C@@H](O)C[C@@H](O)[C@]5(C)[C@H]4CC[C@]3(C)[C@H]1[C@@H]2C` [Ruscogenin], the cell viability came out at 103%.

For `C[C@@H]1O[C@@H](O[C@H]2[C@H](O[C@H]3CC[C@@]4(C)[C@@H](CC[C@]5(C)[C@@H]4CC=C4[C@@H]6CC(C)(C)CC[C@]6(C(=O)O)CC[C@]45C)[C@]3(C)CO)OC[C@H](O[C@@H]3O[C@H](CO)[C@@H](O)[C@H](O)[C@H]3O)[C@@H]2O)[C@H](O)[C@H](O)[C@H]1O` [Pulsatilla saponin D], the cell viability worked out at 0.5%.

As to `Cc1cc(C#N)cc(C)c1Oc1nc(Nc2ccc(C#N)cc2)nc(N)c1Br` [Etravirine (TMC125)], the cell viability was found to be 107%.

Regarding `CCCNCC(O)COc1ccccc1C(=O)CCc1ccccc1` (stereo not drawn) [Propafenone HCl], the cell viability turned out to be 73.2%.

Take `CN1CCN(Cc2ccc(Nc3ncc(Cl)c(Nc4ccccc4S(=O)(=O)N(C)C)n3)cc2)CC1`: the cell viability is 11.3%.

In the case of `O=C(O)CNC(=O)c1nc(Cl)c2ccccc2c1O`, the cell viability amounted to 80.2%.

Turning to `Cc1cc(C2CCCCC2)n(O)c(=O)c1` [Ciclopirox (Penlac)], the cell viability was found to be 7.11%.

On to `COc1ccc(CCC(=O)Nc2nc3ccc(Cl)cc3s2)cc1OC`, for which the cell viability stood at 94.6%.

Turning to `COc1ccc(/C=C/c2cc(O)cc(O[C@@H]3O[C@H](CO)[C@@H](O)[C@H](O)[C@H]3O)c2)cc1O` [Rhapontin], the cell viability turned out to be 90.7%.

With `CC(C)=CCCC(C)(OC1OC(COC2OCC(O)C(O)C2O)C(O)C(O)C1O)C1CCC2(C)C1C(O)CC1C3(C)CCC(OC4OC(CO)C(O)C(O)C4O)C(C)(C)C3CCC12C` (stereo not drawn) [Gynostemma Extract], the cell viability stood at 101%.

On to `CC1(C)CC[C@]2(C(=O)O)[C@H](O)C[C@]3(C)C(=CC[C@@H]4[C@@]5(C)CC[C@H](O)[C@@](C)(C=O)[C@@H]5CC[C@]43C)[C@@H]2C1` [Quillaic acid], for which the cell viability was 84.6%.

For the compound `CCN(CC)CCNC(=O)c1c(C)[nH]c(/C=C2\C(=O)Nc3ccc(F)cc32)c1C` [Sunitinib], the cell viability came to 0.2%.

For `CCCCCCCCCCCCCCCC(=O)O` [Palmitic acid], the cell viability was 100%.

Take `C=CCS[S+]([O-])CC=C` (stereo not drawn) [Allicin]: the cell viability was determined as 99.8%.

Take `Cc1ccccc1-c1cc(N2CCN(C)CC2)ncc1N(C)C(=O)C(C)(C)c1cc(C(F)(F)F)cc(C(F)(F)F)c1` [Netupitant]: the cell viability was 107%.

Consider `CCCCCCCCCCCCCCCCOc1nc2ccc(C)cc2c(=O)o1` [Cetilistat], for which the cell viability came out at 103%.

For the compound `C[C@H](CCC(=O)O)[C@H]1CC[C@H]2[C@@H]3[C@H](O)C[C@@H]4C[C@H](O)CC[C@]4(C)[C@H]3C[C@H](O)[C@]12C` [Cholic acid], the cell viability was 98.9%.

In the case of `CCCCC(=O)OCC(=O)[C@H]1[C@H](C)C[C@H]2[C@@H]3C[C@H](F)C4=CC(=O)C=C[C@]4(C)[C@@]3(F)[C@@H](O)C[C@@]21C` [Diflucortolone valerate], the cell viability amounted to 92%.

Consider `CCn1cc(-c2cccc(C(F)(F)F)c2)c2sc(C(=N)NC3CCS(=O)(=O)CC3)cc2c1=O`, for which the cell viability is 27%.

Take `Cc1c(CN2CCN(C(=O)[C@H](C)O)CC2)sc2c(N3CCOCC3)nc(-c3cnc(N)nc3)nc12` [Apitolisib (GDC-0980, RG7422)]: the cell viability turned out to be 21.7%.

Take `CC[C@H](NC(=O)[C@H](C)NC)C(=O)N1C[C@@H](O)C[C@H]1Cc1c(-c2[nH]c3cc(F)ccc3c2C[C@@H]2C[C@H](O)CN2C(=O)[C@H](CC)NC(=O)[C@H](C)NC)[nH]c2cc(F)ccc12`: the cell viability amounted to 61.6%.

For the compound `CC1(C)O[C@H]1COc1c2ccoc2cc2oc(=O)ccc12` [Oxypeucedanin], the cell viability is 93.6%.

As to `CCCCCCC1CCC(=O)O1` (stereo not drawn), the cell viability worked out at 103%.

Take `CN1[C@@H]2CC[C@H]1C[C@@H](OC(=O)c1c[nH]c3ccccc13)C2` [Tropisetron HCl]: the cell viability stood at 104%.

On to `CC1(C)[C@@H](O[C@H]2O[C@H](C(=O)O)[C@@H](O)[C@H](O)[C@H]2O[C@@H]2O[C@H](C(=O)O)[C@@H](O)[C@H](O)[C@H]2O)CC[C@]2(C)[C@H]3C(=O)C=C4[C@@H]5C[C@@](C)(C(=O)O)CC[C@]5(C)CC[C@@]4(C)[C@]3(C)CC[C@@H]12` [Ammonium Glycyrrhizate], for which the cell viability was found to be 106%.

As for `Cc1cc2c(F)c(Oc3ncnn4cc(OC[C@@H](C)O)c(C)c34)ccc2[nH]1`, the cell viability turned out to be 97.5%.

As to `CCOc1cc(N2CCC(O)CC2)ccc1Nc1ncc2c(n1)N(C)c1ccccc1C(=O)N2C`, the cell viability was found to be 62.4%.

As for `CCCc1nn(C)c2c(=O)[nH]c(-c3cc(S(=O)(=O)N4CCN(C)CC4)ccc3OCC)nc12` [Sildenafil citrate], the cell viability is 108%.

Turning to `CC(O)C(O)c1cnc2nc(N)[nH]c(=O)c2n1` (stereo not drawn) [6-Biopterin], the cell viability was 109%.

Consider `COc1ccc(-c2ccc3ncc4c(c3c2)n(-c2ccc(N3CCNCC3)c(C(F)(F)F)c2)c(=O)n4C)cn1`, for which the cell viability was found to be 0.18%.

On to `CO/N=C(\C(=O)N[C@@H]1C(=O)N2C(C(=O)O)=C(CSc3nnnn3C)CS[C@H]12)c1csc(N)n1` [Cefmenoxime hydrochloride], for which the cell viability was found to be 99.7%.

With `COC(=O)Nc1nc2cc(Sc3ccccc3)ccc2[nH]1` [Fenbendazole (Panacur)], the cell viability amounted to 9.32%.

Take `COc1cc2nccc(Oc3ccc(NC(=O)C4(C(=O)Nc5ccc(F)cc5)CC4)cc3)c2cc1OC`: the cell viability was 5.29%.

On to `CCCCOc1c(C(=O)c2c(F)cc(C)cc2F)c[nH]c2nncc1-2`, for which the cell viability turned out to be 68.8%.

For `CCCCC(C)(O)C/C=C/[C@H]1[C@H](O)CC(=O)[C@@H]1CCCCCCC(=O)OC` (mixture of isomers) [Misoprostol], the cell viability was found to be 83.5%.

`O=c1sn(-c2cccc3ccccc23)c(=O)n1Cc1ccccc1` [Tideglusib]: the cell viability came out at 55.5%.

On to `O=C(COc1ccc(Cl)cc1)NC1CCC(NC(=O)COc2ccc(Cl)cc2)CC1` (stereo not drawn) [ISRIB (trans-isomer)], for which the cell viability is 107%.

Regarding `CC=C(C)C(=O)O` [Tiglic acid], the cell viability is 102%.
